Laboratory results as given in PubChem BioAssay (NCATS).
“And” between values parts separate entries of the source, which are not always exact repeats. Equal values may be shown once. Records with an inconclusive call do not appear. The source made the active and inactive calls. Unless noted, calls come from the whole dose curve; as a rule, active = well fitted curve in the direction sought with a large enough effect; inconclusive = small, poorly fitted or top-dose-only effect, or another doubt; inactive = no such curve, though single readings can be large; an effect the other way counts as inactive or inconclusive.

What was measured:
[1] = Cell Viability - Jurkat (AID 426;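 active = dose-dependent loss of cell ATP signal giving a full or clear fitted curve, ranked by lower potency value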; note: potency is the fitted concentration of half-maximal effect); conditions: qHTS
Procedure, shortened: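 qHTS, 1536-well; Jurkat E6-1, 5000 cells/well, complete medium; cpd 40 hr, 37 °C; CellTiter-Glo 20 min RT; luminescence. AC50 by Hill fit.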

[2] = Cell Viability - Mesenchymal (AID 546); conditions: mesenchymal cells viability, qHTS; series mostly up to 91.7 µM;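 note: cells exposed to compound for 40 hours before reading; 0% = DMSO only and -100% = 100 µM tamoxifen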
Procedure, shortened: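 Normal human renal glomerulus-derived kidney mesenchymal cells, 1000 per well in complete medium, were treated with compounds for 40 hr at 37 °C. Viability was read as intracellular ATP by CellTiter-Glo luminescence; AC50 values came from Hill-equation fits of qHTS concentration-response data.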

[3] = Cellular Toxicity (caspase-3) MRC-5 (AID 659); conditions: MRC-5 cells, luminescence, normalized: DMSO 0%, 10 µM staurosporine 100%; series mostly up to 91.7 µM
Procedure, shortened: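 Luminescence from caspase-cleaved aminoluciferin substrate (Caspase-Glo 3/7, 1 hr RT) reports caspase 3/7 activity in MRC-5 lung fibroblasts after 16 hr compound exposure. Normalized to DMSO basal and 10 uM staurosporine as 100%; AC50 from Hill fits.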

[4] = MultiTox-Fluor Cytotoxicity Assay - LYMP1-001 - Dead Cells (AID 946); conditions: LYMP1-001 lymphoblastoid cells, dead-cell protease fluorescence; series mostly up to 92.2 µM;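 note: 0% = DMSO and 100% = tetraoctylammonium bromide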
Procedure, shortened: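 Seed 2500 LYMP1-001 cells/well, incubate 5 hr at 37 C; add compound, 16 hr at 37 C; add MultiTox-Fluor reagent, 60 min RT; read dead-cell fluorescence Ex/Em=485/520. Normalize to DMSO and 15 uM tetraoctylammonium bromide.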

[5] = Cell Viability - LYMP1-003 - Assay at 24 hr (AID 963); conditions: LYMP1-003 lymphoblastoid cell viability; series mostly up to 92.2 µM;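 note: plate controls were DMSO only for no effect and tetraoctylammonium bromide positive control for full effect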
Procedure, shortened: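 Cells seeded at 2500/well, 5 hr at 37 C; compounds added; 24 hr at 37 C; CellTiter-Glo added, 30 min room temperature; luminescence read. Decrease in ATP taken as cytotoxicity, AC50 from Hill modelling.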

[6] = Cell Viability - LYMP2-015 (AID 971); conditions: LYMP2-015 lymphoblastoid cell viability; series mostly up to 92.2 µM;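 note: 0% = DMSO only and full effect = 92 µM tetraoctylammonium bromide; nearly all actives have a fitted effect of over 55% in size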
Procedure, shortened: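 Luminescent ATP read-out (CellTiter-Glo) served as the viability measure after lymphoblastoid cells were exposed to compounds for 24 hours at 37 C. Concentration-response data were fitted with the Hill equation to give AC50.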

[7] = Cell Viability - LYMP2-016 (AID 984); conditions: LYMP2-016 lymphoblastoid cell viability, qHTS; series mostly up to 92.2 µM; note: % is set by controls: 0 for no effect and ±100 for the full control effect; nearly all actives have a fitted effect of over 55% in size
Procedure, shortened: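 Cells were seeded at 2500 per well and rested 5 hr before a 24 hr compound exposure at 37 C. Viability was then gauged as cellular ATP by luciferase luminescence, with AC50 values fitted to the Hill equation.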

[8] = Cell Viability - LYMP1-002 - Assay at 24 hr (AID 993); conditions: LYMP1-002 lymphoblastoid cells viability; series mostly up to 92.2 µM; note: % is set by controls: 0 for no effect and ±100 for the full control effect
Procedure, shortened: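 Cells plated 2500/well, 5 hr 37 C; compounds added, 24 hr 37 C; CellTiter-Glo added, 30 min RT; luminescence read. Tetraoctylammonium bromide positive control. Hill-equation AC50.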

[9] = qHTS assay for small molecule disruptors of the mitochondrial membrane potential - 5 hr assay (AID 651755; calls by dose curve; note: % is set by controls: 0 for no effect and ±100 for the full control effect; nearly all actives have a fitted effect of over 40% in size); conditions: JC-1-type ratio dye; series mostly up to 92.2 µM
Procedure, shortened: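 HepG2 cells, attached overnight at 37C, were exposed to compound or DMSO for 5 hr at 37C, 5% CO2. Mito-MPS dye was then added for 30 min, and fluorescence read at 490/535 nm (monomers) and 540/590 nm (aggregates).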

[10] = target: Peroxisome proliferator-activated receptor alpha (Homo sapiens) (UniProt Q07869); assay: qHTS assay for small molecule agonists of the peroxisome proliferator-activated receptor alpha (PPARalpha) signaling pathway (AID 651778); conditions: PathHunter PPARalpha complementation, chemiluminescence, 6 h; hits give high values; note: % of control where 0% means no effect
Chain of Peroxisome proliferator-activated receptor alpha (Homo sapiens) (Q07869 whole entry, looked up): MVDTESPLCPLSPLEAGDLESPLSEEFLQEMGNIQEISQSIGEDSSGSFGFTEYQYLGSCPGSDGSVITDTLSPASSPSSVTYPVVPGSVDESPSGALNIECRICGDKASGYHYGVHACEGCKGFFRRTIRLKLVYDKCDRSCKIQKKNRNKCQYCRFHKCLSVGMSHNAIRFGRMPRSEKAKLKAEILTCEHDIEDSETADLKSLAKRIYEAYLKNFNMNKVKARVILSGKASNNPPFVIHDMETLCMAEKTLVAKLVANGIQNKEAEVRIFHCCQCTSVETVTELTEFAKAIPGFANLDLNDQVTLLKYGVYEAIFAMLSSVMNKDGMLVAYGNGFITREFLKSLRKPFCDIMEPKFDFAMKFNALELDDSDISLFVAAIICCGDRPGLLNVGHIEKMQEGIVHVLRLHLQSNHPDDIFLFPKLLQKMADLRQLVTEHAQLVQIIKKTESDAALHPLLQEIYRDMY
Procedure, shortened: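 Cells plated at 2,000/well and held overnight at 37 C, 5% CO2, then compound added by pin tool for 6 hr; after PathHunter detection reagent and 60 min at room temperature, chemiluminescence from enzyme complementation was read.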

[11] = target: Nuclear receptor ROR-gamma (Homo sapiens) (UniProt P51449); assay: qHTS assay for small molecule antagonists of the retinoid-related orphan receptor gamma (ROR-gamma) signaling pathway (AID 651802); conditions: ROR-gamma antagonist cell reporter assay; series mostly up to 92.2 µM;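 note: luciferase reporter luminescence driven by ROR response element; % is set by controls: 0 for no effect and ±100 for the full control effect; nearly all actives have a fitted effect of over 60% in size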
Chain of Nuclear receptor ROR-gamma (Homo sapiens) (P51449 whole entry, looked up): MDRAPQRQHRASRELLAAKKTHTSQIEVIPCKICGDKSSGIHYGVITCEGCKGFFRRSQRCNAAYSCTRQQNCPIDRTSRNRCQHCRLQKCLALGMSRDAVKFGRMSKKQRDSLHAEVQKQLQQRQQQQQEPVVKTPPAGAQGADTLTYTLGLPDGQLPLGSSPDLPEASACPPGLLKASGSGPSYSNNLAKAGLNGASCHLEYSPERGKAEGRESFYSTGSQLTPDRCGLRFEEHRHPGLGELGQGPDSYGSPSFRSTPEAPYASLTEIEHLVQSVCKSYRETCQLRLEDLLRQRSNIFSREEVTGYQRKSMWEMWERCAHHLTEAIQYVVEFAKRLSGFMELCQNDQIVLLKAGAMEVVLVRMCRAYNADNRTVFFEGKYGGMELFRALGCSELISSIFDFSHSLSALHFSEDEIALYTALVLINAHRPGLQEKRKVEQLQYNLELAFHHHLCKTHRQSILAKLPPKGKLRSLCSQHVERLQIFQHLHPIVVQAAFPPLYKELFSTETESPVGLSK
Procedure, shortened: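 CHO, TET-inducible ROR + RORE-LUC reporter, 1536-well qHTS. Compound pinned, doxycycline added, 16hr 37C/5% CO2. ONE-Glo, 30 min RT, luminescence; signal drop scored as antagonism.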

[12] = qHTS assay for small molecule antagonists of the retinoid-related orphan receptor gamma (ROR-gamma) signaling pathway - cell viability counter screen (AID 720652; active = well fitted curve in the direction sought with a large enough effect in the repeat runs; an effect the other way counts as inactive or inconclusive;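 note: compound exposure lasted 16 hr before ATP read; % is set by controls: 0 for no effect and ±100 for the full control effect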); conditions: RORgamma reporter cell line viability counter screen; series mostly up to 92.2 µM
Procedure, shortened: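 Luminescence from CellTiter-Glo after 30 min at room temperature reported cellular ATP as the cytotoxicity measure. Cells were the CHO reporter line with doxycycline-induced ROR-gamma expression, exposed to compound for 16 hr at 37 C.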

[13] = qHTS assay for small molecule agonists of the antioxidant response element (ARE) signaling pathway measured by Nrf2-dependant transcriptional activity - cell viability counter screen (AID 720653; active = well fitted curve in the direction sought with a large enough effect in the repeat runs; an effect the other way counts as inactive or inconclusive; note: % is set by controls: 0 for no effect and ±100 for the full control effect); conditions: ARE-bla HepG2 viability, CellTiter-Glo ATP luminescence, 16 h; hits give low values
Procedure, shortened: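 ARE-bla HepG2 cells (2,000/well) rested 5 hrs at 37C/5% CO2, then exposed to compounds in DMSO for 16 hrs. Viability was read in the same wells as intracellular ATP by luminescence, 30 min at room temperature after reagent addition.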

[14] = target: Nuclear receptor subfamily 1 group I member 2 (Rattus norvegicus) (UniProt Q9R1A7); assay: qHTS assay for small molecule activators of the rat pregnane X receptor (rPXR) signaling pathway (AID 651751; call rule not given here; note: 0% is about no effect); conditions: rPXR reporter cells, luciferase (One-Glo), 24 h
Chain of Nuclear receptor subfamily 1 group I member 2 (Rattus norvegicus) (Q9R1A7 whole entry, looked up): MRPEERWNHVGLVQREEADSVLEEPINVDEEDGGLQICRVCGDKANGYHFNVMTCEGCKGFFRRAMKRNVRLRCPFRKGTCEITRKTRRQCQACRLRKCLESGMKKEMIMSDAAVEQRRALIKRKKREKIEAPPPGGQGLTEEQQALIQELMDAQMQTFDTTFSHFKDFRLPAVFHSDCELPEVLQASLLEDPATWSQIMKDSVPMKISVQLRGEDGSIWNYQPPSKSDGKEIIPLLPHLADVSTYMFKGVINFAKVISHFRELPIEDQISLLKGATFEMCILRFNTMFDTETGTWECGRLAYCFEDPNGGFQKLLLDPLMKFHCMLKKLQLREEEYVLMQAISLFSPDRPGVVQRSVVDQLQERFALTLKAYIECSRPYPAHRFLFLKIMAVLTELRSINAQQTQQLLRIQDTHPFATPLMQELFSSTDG

[15] = Cell Viability - NIH 3T3 (AID 541); conditions: NIH 3T3 cell viability, qHTS; activity change, negative = cytotoxicity: at 92.2 µM (top of the series); note: nearly all actives have a fitted effect of over 25% in size; note: potency is the fitted concentration of half-maximal effect;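 for activity change, negative = cytotoxicity: plate controls were DMSO alone for no effect and tamoxifen positive control for full effect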
Procedure, shortened: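 Luminescent ATP signal (CellTiter-Glo) served as the viability read-out after NIH 3T3 cells were exposed to compounds over a concentration range for 40 hr at 37 °C. Hill-equation modelling of concentration-response data gave AC50.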

[16] = Cellular Toxicity (caspase-3) NIH 3T3 (AID 666); conditions: NIH 3T3 caspase-3 activation, apoptosis/toxicity; series mostly up to 92.2 µM;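 note: caspase signal read after 16 h compound exposure; 0% = DMSO basal and 100% = 100 µM tamoxifen stimulation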
Procedure, shortened: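 Luminescence from aminoluciferin released by caspase-3/7 cleavage of a peptide substrate served as read-out. Mouse fibroblast NIH 3T3 cells were exposed to compounds over a concentration range for 16 hours, and AC50 values came from standard Hill modelling.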

[17] = Cell Viability - LYMP2-024 (AID 988); conditions: LYMP2-024 lymphoblastoid cell viability; series mostly up to 92.2 µM;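 note: plate controls were DMSO only for no effect and 92 µM tetraoctylammonium bromide for full effect; nearly all actives have a fitted effect of over 60% in size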
Procedure, shortened: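 Steps: seed 2500 cells/well, 5 hr 37 C; add compound, 24 hr 37 C; add CellTiter-Glo, 30 min room temperature; read luminescence. AC50 derived by Hill modelling of concentration-dependent ATP loss.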

[18] = target: Vitamin D3 receptor (Homo sapiens) (UniProt P11473); assay: qHTS assay for small molecule agonists of vitamin D receptor signaling (AID 588543; calls by dose curve;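 note: 0% = DMSO basal and 100% = reference agonist control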); conditions: HEK293T VDR-UAS-bla, beta-lactamase ratio, 16 h; series mostly up to 76.8 µM
Chain of Vitamin D3 receptor (Homo sapiens) (P11473 whole entry, looked up): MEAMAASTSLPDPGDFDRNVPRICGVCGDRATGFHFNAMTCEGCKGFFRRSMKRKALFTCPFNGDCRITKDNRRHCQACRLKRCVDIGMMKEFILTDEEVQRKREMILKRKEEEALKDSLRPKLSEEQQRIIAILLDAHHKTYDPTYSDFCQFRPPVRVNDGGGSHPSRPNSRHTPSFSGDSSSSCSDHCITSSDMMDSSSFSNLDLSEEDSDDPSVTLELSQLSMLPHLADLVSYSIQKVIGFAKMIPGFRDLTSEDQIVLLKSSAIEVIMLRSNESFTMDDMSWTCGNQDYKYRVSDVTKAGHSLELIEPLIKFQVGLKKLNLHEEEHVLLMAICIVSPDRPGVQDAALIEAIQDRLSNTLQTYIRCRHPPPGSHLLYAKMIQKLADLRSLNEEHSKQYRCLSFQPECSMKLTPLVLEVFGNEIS
Procedure, shortened: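 Reporter cells (HEK293T, VDR-UAS-bla) were seeded in medium with 2% charcoal-stripped serum and incubated 5 h, then compounds in concentration series were added for 16 h at 37 °C. Stimulation was scaled between DMSO basal and 50 nM 1α,25-dihydroxyvitamin D3.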

[19] = qHTS assay for cell viability of the p53RE-bla HCT-116 cell line (AID 743292); conditions: p53RE-bla HCT-116 viability, ATP luminescence, 16 h; series mostly up to 95 µM; note: % is set by controls: 0 for no effect and ±100 for the full control effect; nearly all actives have a fitted effect of over 55% in size
Procedure, shortened: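 ATP-based luminescence, 16 h compound exposure at 37 C, p53RE-bla HCT-116 cells at 4,000/well.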

[20] = MultiTox-Fluor Cytotoxicity Assay - LYMP1-002 - Live Cells (AID 955); conditions: LYMP1-002 lymphoblastoid live-cell protease fluorescence viability; series mostly up to 46.1 µM; note: % is set by controls: 0 for no effect and ±100 for the full control effect
Procedure, shortened: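 Read-out is live-cell protease activity (cell-permeant GF-AFC substrate, fluorescence Ex/Em=405/510), where a decrease indicates acute toxicity. Human lymphoblastoid cells were treated 16 hours at 37 C in a concentration series, and AC50 values came from standard Hill modelling.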

Nc1ccc(Oc2ccc(N)cc2)cc1
inactive: Potency [1] > 92 µM | Potency [2] | outcome [3] | outcome [4] | outcome [5] | Potency [6] | Potency [7] | Potency [8] | Potency [9] | max response [10] -1.7% and -2.66% | Potency [11] | Potency [12] | max response [13] -2.21% and -13% | max response [14] 6.46% and 5.6%

CC(C)(Cl)[N+](=O)[O-]
inactive: Potency [1] > 92 µM | Potency [15] | Potency [2] | outcome [3] | Potency [16] | outcome [5] | Potency [6] | Potency [17] | Potency [8] | outcome [18] | Potency [9] | max response [10] -3.23% | Potency [11] | Potency [12] | Potency [19] | max response [14] 2.49%

CC(C#N)CCC#N (centres undefined)
inactive: Potency [1] > 92 µM | Potency [15] | Potency [16] | outcome [20] | outcome [5] | Potency [6] | Potency [7] | Potency [17] | Potency [8] | outcome [18] | max response [10] -3.28% | Potency [11] | Potency [12] | max response [13] 0.528% | Potency [19] | max response [14] 3.89%

CNC(=O)O/N=C/C(C)(C)S(C)=O (centres undefined)
inactive: Potency [1] > 92 µM | Potency [2] | outcome [3] | Potency [16] | outcome [4] | outcome [20] | outcome [5] | Potency [6] | Potency [7] | Potency [17] | Potency [8] | outcome [18] | Potency [9] | max response [10] -3.1% and 0.659% | Potency [11] | Potency [12] | max response [13] 1.76% and 2.37% | Potency [19] | max response [14] 6.61% and 1.92%

COC(=O)Nc1nc2ccccc2[nH]1
active: Potency [1] 3.38 µM | Potency [15] 6.31 µM
inactive: Potency [2] | outcome [3] | Potency [16] | outcome [20] | outcome [5] | Potency [7] | Potency [17] | Potency [8] | outcome [18] | Potency [9] | max response [10] -5.67% and 0.607% | Potency [11] | Potency [12] | max response [13] 0.0482% and -1.74% | Potency [19]

CC(C)(C)OOC(=O)c1ccccc1
inactive: Potency [2] | outcome [3] | Potency [16] | outcome [4] | outcome [5] | Potency [6] | Potency [7] | Potency [17] | Potency [8] | outcome [18] | Potency [9] | max response [10] -5.26% and -0.274% | Potency [11] | Potency [12] | max response [13] 3.96% and -1.99% | Potency [19] | max response [14] 2.87% and -0.927%
active: activity change, negative = cytotoxicity [15] -137%

Clc1ccc(C(Cl)(Cl)Cl)cc1Cl
inactive: Potency [1] > 92 µM | Potency [15] | Potency [2] | outcome [3] | outcome [4] | outcome [20] | outcome [5] | Potency [6] | Potency [7] | Potency [17] | Potency [8] | outcome [18] | Potency [9] | max response [10] 1.82% | Potency [11] | Potency [12] | max response [13] -18% | Potency [19] | max response [14] 3.68%
